A selection: hits, their analogues and other compounds. The true share with any hit is near 22%.
Pf growth 96h: P. falciparum growth inhibition at 96 hours; P. falciparum luciferase reporter growth, 96 h; Potency, µM (titrated, usually from 28.7 µM), hits mostly inhibitors; 320,000 tested, 6.9% active; AID 504834
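Two-generation exposure (96 h) targets delayed-death phenotype. Reporter parasites carrying integrated firefly luciferase, in red cells at 2% hematocrit and 0.05% parasitemia final, kept at 37 C, 5% CO2; luminescence loss indicates inhibition.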
Pf growth 48h: P. falciparum growth inhibition at 48 hours (one generation); P. falciparum luciferase growth in erythrocytes, 48 h; Potency, µM (titrated, usually from 28.7 µM), usual class: inhibitors; 310,000 tested, 5.9% active; AID 504832
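Cell-based growth assay: transgenic P. falciparum expressing firefly luciferase, cultured in red cells within RPMI 1640 containing 0.5% w/v Albumax, 24 mM bicarbonate and gentamycin. A drop in luciferase activity indicates inhibition.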
Shiga toxin inh: blocks Shiga toxin action in Vero cells; Vero cells, Shiga toxin protein synthesis inhibition reporter; AID 2315; 290,000 tested, 9.2% active; inhibition, % at 38.7 µM; in the data active means inhibition mostly above about 28%, no sharp cut-off; inactive means mostly below about 43%
Cycloheximide cs: affects cycloheximide protein synthesis inhibition readout, counter-screen. 300,000 tested, 12% active. cell reporter, cycloheximide protein synthesis inhibition counterscreen. max response, %; in the data active means max response mostly above about 13%, no sharp cut-off; inactive means mostly below about 14%; further: read at 38.3 µM for the half of the compounds with a filed dose
LmPK inh: inhibitors of Leishmania mexicana pyruvate kinase; Q27686; Potency, µM (top dose mostly 57.5 µM), usual class: inhibitors; 290,000 tested, 0.37% active; AID 1721; purified LmPK, Kinase-Glo ATP luminescence, 1 h
Target sequence (Q27686 whole entry, looked up): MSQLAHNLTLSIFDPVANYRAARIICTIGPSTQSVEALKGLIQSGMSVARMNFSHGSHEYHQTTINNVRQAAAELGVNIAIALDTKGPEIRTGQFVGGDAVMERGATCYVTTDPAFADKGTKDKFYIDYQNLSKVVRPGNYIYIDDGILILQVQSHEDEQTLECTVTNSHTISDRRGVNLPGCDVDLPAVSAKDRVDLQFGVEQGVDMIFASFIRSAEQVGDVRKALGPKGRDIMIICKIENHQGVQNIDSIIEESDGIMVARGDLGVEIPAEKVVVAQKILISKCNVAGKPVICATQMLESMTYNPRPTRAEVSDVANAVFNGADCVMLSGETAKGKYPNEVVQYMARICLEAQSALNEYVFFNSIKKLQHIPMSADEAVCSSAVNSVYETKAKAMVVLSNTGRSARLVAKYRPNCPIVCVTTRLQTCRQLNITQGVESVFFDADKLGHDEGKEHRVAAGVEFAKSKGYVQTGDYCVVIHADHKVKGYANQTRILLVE
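Purified LmPK (0.1 nM) converted ADP (0.1 mM) to ATP with PEP (0.5 mM) in imidazole buffer pH 7.2 with KCl and MgCl2, 1 h at room temperature. ATP was read by Kinase-Glo luminescence; data normalized to uninhibited and no-enzyme controls.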
Numbers stand for hits; [ ] = dose if it differs, or a comment. Unless noted, the call rests on the fitted dose curve; in most records, active means well fitted inhibition curve with a large enough effect; inconclusive means small, poorly fitted or top-dose-only effect, or another doubt; inactive means no such curve, though single readings can be large or run the other way.

Screening CN1CCC(N(C)S(=O)(=O)c2ccc(NC(=O)COc3ccc(Cl)cc3)cc2)CC1 returned Pf growth 96h 4.15µM and Pf growth 48h 8.28µM.
Screening COc1ccc(C2=NOC(C(=O)Nc3cc(C)on3)C2)cc1 (configuration not stated) returned Pf growth 96h 9.28µM, Shiga toxin inh inactive, Cycloheximide cs inactive and LmPK inh inactive.
For CCC(=O)c1ccc(OCC(=O)NCCc2ccccn2)cc1 the results were Pf growth 96h inactive, Pf growth 48h inactive, Shiga toxin inh inactive, Cycloheximide cs inactive and LmPK inh inactive.
Screening CC(=O)c1ccc(OCCCC(=O)Nc2ccc(S(=O)(=O)N3CCOCC3)cc2)cc1 returned Pf growth 96h inconclusive and Pf growth 48h inactive.
Screening CCOc1ccc(S(=O)(=O)N2CCOCC2)cc1NC(=O)CSCc1ccc(C)cc1 returned Pf growth 96h inconclusive and Pf growth 48h 9.3µM.
For Cc1ccc(S(=O)(=O)CC(C)(O)C(=O)Nc2cccc(C(F)(F)F)c2)cc1 (configuration not stated) the results were Pf growth 96h inactive, Pf growth 48h inactive, Shiga toxin inh inactive, Cycloheximide cs inactive and LmPK inh inactive.
Screening CCn1c(SCC(=O)c2ccc(C)cc2)nnc1-c1ccncc1 returned Pf growth 96h inconclusive, Shiga toxin inh inactive, Cycloheximide cs inactive and LmPK inh inactive.
O=C(Nc1nc2ccccc2c(=O)s1)c1ccco1 was read as Pf growth 96h inactive, Pf growth 48h 2.1µM, Shiga toxin inh inactive, Cycloheximide cs inactive and LmPK inh inactive.
For COc1cccc(NC(=O)Nc2ccc3nc(C)c(C)nc3c2)c1 the results were Pf growth 96h inactive, Pf growth 48h inactive, Shiga toxin inh inactive, Cycloheximide cs inactive and LmPK inh inactive.
For COc1ccc(NC(=O)c2ccccc2NC(=O)c2ccccc2C(=O)O)c(OC)c1 the results were Pf growth 96h inactive, Pf growth 48h inconclusive, Shiga toxin inh 53, Cycloheximide cs 11 and LmPK inh inactive.
`O=C(NC1CCCCC1)C(c1ccc2ncccc2c1)N(Cc1ccccc1)C(=O)c1ccc2c(c1)OCCO2` (configuration not stated) gave Pf growth 96h 10µM, Pf growth 48h 13µM, Shiga toxin inh inactive, Cycloheximide cs inactive and LmPK inh inactive.
Screening CN(c1ccc(C(=O)NCCSC(C)(C)C)cc1)S(=O)(=O)c1ccccc1 returned Pf growth 96h inactive, Pf growth 48h inconclusive, Shiga toxin inh inactive, Cycloheximide cs 11 and LmPK inh inactive.
C=CCNC(=S)Nc1cc(C)ccn1 was read as Pf growth 96h inactive, Pf growth 48h inconclusive, Shiga toxin inh inactive, Cycloheximide cs inactive and LmPK inh inactive.
For COc1ccc2c(c1)CCc1c(C(=O)NCCCn3ccnc3)noc1-2 the results were Pf growth 96h inactive, Pf growth 48h inconclusive, Shiga toxin inh inactive, Cycloheximide cs inactive and LmPK inh inactive.
`O=C(Nc1nnc(-c2ccco2)o1)c1cccc2ccccc12` gave Pf growth 96h inactive, Pf growth 48h inactive, Shiga toxin inh inactive, Cycloheximide cs inactive and LmPK inh inactive.
`CSc1ncccc1C(=O)Nc1nc2c(C)cccc2s1` gave Pf growth 96h inactive, Pf growth 48h inactive, Shiga toxin inh inactive, Cycloheximide cs inactive and LmPK inh inactive.
`CCOc1ccccc1Nc1ccc(C(=O)O)cc1N` gave Pf growth 96h inconclusive, Pf growth 48h inactive, Shiga toxin inh inactive, Cycloheximide cs inactive and LmPK inh inactive.
Screening CC(=O)Nc1ccc(N(C(=O)c2ccco2)C(C(=O)NC2CCCCC2)c2ccccc2)cc1 (configuration not stated) returned Pf growth 96h inactive, Pf growth 48h inconclusive, Shiga toxin inh 35, Cycloheximide cs 12 and LmPK inh inactive.
`CCc1nc(-c2ccc(C)nc2OC)no1` gave Pf growth 96h inactive, Pf growth 48h inactive, Shiga toxin inh inactive, Cycloheximide cs inactive and LmPK inh inactive.
For COc1ccc(-c2cc(C3CCNCC3)[nH]n2)cc1 the results were Pf growth 96h 2.3µM, Pf growth 48h 2.6µM, Shiga toxin inh inactive, Cycloheximide cs inactive and LmPK inh inactive.
`COc1ccc(-c2csc(NC(=O)C3CC(=O)N(Cc4ccco4)C3)n2)cc1` (configuration not stated) gave Pf growth 96h inconclusive, Pf growth 48h inconclusive, Shiga toxin inh inactive, Cycloheximide cs inactive and LmPK inh inactive.
`N/C(=N\OC(=O)/C=C/c1ccccc1Cl)c1ccccn1` gave Pf growth 96h inactive, Pf growth 48h inactive, Shiga toxin inh inactive, Cycloheximide cs inactive and LmPK inh inconclusive.
For O=C(C[n+]1cccc(Br)c1)c1ccccc1 the results were Pf growth 96h inactive, Pf growth 48h inactive[0.00184 µM], Shiga toxin inh inactive, Cycloheximide cs inactive and LmPK inh inactive.
CCOc1ccccc1OCCCOc1ccc(C)cc1Br was read as Pf growth 96h inactive, Pf growth 48h inactive, Shiga toxin inh 70, Cycloheximide cs 41 and LmPK inh inactive.
Screening CC(Oc1ccc(F)cc1)C(=O)N(CCC1=CCCCC1)c1c(N)n(Cc2ccccc2)c(=O)[nH]c1=O (configuration not stated) returned Pf growth 96h 9.28µM and Pf growth 48h inconclusive.
Screening Cc1c(C)c2cc(Cl)c(OCC(=O)NCCCn3ccnc3)cc2oc1=O returned Pf growth 96h inconclusive, Pf growth 48h inactive, Shiga toxin inh inactive, Cycloheximide cs inactive and LmPK inh inactive.
`Cn1c(-c2csc(-c3ccccc3)n2)n[nH]c1=S` gave Pf growth 96h inactive, Pf growth 48h inactive, Shiga toxin inh inactive, Cycloheximide cs 16.1 and LmPK inh inactive.
`CCOC(=O)Cn1nc(C)c(NC(=O)c2ccc(Cl)c([N+](=O)[O-])c2)c1C` gave Pf growth 96h inactive, Pf growth 48h inactive, Shiga toxin inh inactive, Cycloheximide cs inactive and LmPK inh inactive.
Cc1c(Cl)c(=O)n2c(=O)c(Cl)c(C)n12 was read as Pf growth 96h inactive, Pf growth 48h inactive, Shiga toxin inh inactive, Cycloheximide cs inactive and LmPK inh inactive.
For O=Cc1cccc(OC(=O)c2ccc(Cl)cc2Cl)c1 the results were Pf growth 96h inactive, Shiga toxin inh inactive, Cycloheximide cs 26 and LmPK inh inactive.
Cc1nnc(Nc2ccc(C(=O)O)cc2)[nH]c1=O was read as Pf growth 96h inactive, Pf growth 48h inactive, Shiga toxin inh inactive, Cycloheximide cs inactive and LmPK inh inactive.
O=C(NCc1ccc(F)cc1)C1CCCN(S(=O)(=O)c2ccc(Br)s2)C1 (configuration not stated) was read as Pf growth 96h inactive, Pf growth 48h inconclusive, Shiga toxin inh 55, Cycloheximide cs inactive and LmPK inh inactive.
For COC(=O)C1=C(C)Nc2nc3ccccc3n2C1c1cc(OC)c(OC)c(OC)c1 (configuration not stated) the results were Pf growth 96h inconclusive, Pf growth 48h 1.9µM, Shiga toxin inh inactive, Cycloheximide cs inactive and LmPK inh inactive.
